Assay outcomes (PubChem)
Dyrk1A ADPGlo – inhibitors of rat Dyrk1A kinase | inhibition, % at 12.5 µM | AID 504441 | 0.43% of 310,000 active | ADP-Glo luminescence, NFATc1 peptide | Q63470; in the data active = inhibition above about 50%
HSF1 inhib – HSF1 inhibition. 0.77% of 300,000 active. activity change, negative = inhibition, % at 7.5 µM (by protocol). NIH3T3-HGL HSE-luciferase, MG132-induced, luminescence 8 h; active compounds read low;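 active = more than half of replicate wells show activity change below -50%, luminescence cut by over half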;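 also: luciferase reports HSF-1 transcriptional activity via heat shock element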
NPR1 activator – GC-A (human) enzyme activation. activation, % at 10 µM. 0.14% of 370,000 active. P16066. HEK293 GC-A cells, cGMP TR-FRET, EC30 ANP; 0% at EC30 ANP, 100% saturating ANP; in the data active = activation above about 40%
HSF1 activator – increases HSF-1 driven luciferase reporter signal. NIH3T3-HGL HSF-1 luciferase reporter, MG132, 8 h; 100% = twice DMSO control signal. AID 504408. activation, % at 9 µM. 1.7% of 300,000 active;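 active = mean replicate activation of at least 50% with a set share of replicates each reaching 50%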
NPR2 activator – GC-B (human) receptor activation. activation, % at 10 µM. HEK293-GC-B cells, CNP EC30, cGMP TR-FRET; 0% at EC30 CNP, 100% saturating CNP. 0.11% of 370,000 active;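 active = activation at 10 µM reaching about 35% in either raw or pattern-adjusted values, limit read from the data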
aDG glyco up – alpha-DG glycosylation activation; Pro5-aDG cells, alpha-DG glycosylation AlphaScreen (IIH6); 0% Pro5, 100% B10-LARGE cell signal; activation, % at 10 µM; 0.22% of 360,000 active;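 active = activation of at least 8% versus controls, or a plate z-score of at least 8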;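 also: Pro5 are CHO cells carrying HIG-tagged alpha-DG that lacks glycosylation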
Hits are given with their value; i = inactive; nt = not tested or not shown. In the library only some 2.5% were active in any assay of this set; here they are far more common.

SMILES | Dyrk1A ADPGlo | HSF1 inhib | NPR1 activator | HSF1 activator | NPR2 activator | aDG glyco up
COCC(C)NS(=O)(=O)c1ccccc1 (stereo unspecified) | i | i | i | i | i | i
COCCNC(=O)CSC1=N/C(=C/c2ccc(Cl)c(Cl)c2)C(=O)N1c1ccccc1F | i | -60.9 | i | i | i | i
COc1ccc(/C=N/N=C2/SCC(=O)N2Cc2ccccc2)cc1 | nt | i | i | 66 | i | i
CCS(=O)(=O)N1Cc2ccccc2CC1C(=O)N(C)Cc1ccc(OC)cc1OC (stereo unspecified) | i | i | i | i | i | i
Nc1nnnn1/N=C/C(Br)=C/c1ccccc1 | i | i | i | 252 | i | i
CC(C)c1nc(SCC(=O)Nc2ccc([N+](=O)[O-])cc2Br)n[nH]1 | nt | i | i | i | i | i
CCCC(C)NS(=O)(=O)c1ccccc1 (stereo unspecified) | i | -59.3 | i | i | i | i
COc1ccc2c(CC(=O)N[C@@H](Cc3ccccc3)C(=O)O)cc(=O)oc2c1C | i | i | i | i | i | i
C=CCN(C(=O)CCc1ccccc1OC)c1nc(-c2ccc(S(C)(=O)=O)cc2)cs1 | i | i | i | 58 | i | i
CN(C)CCN1C(=O)c2oc3ccccc3c(=O)c2C1c1ccc(F)cc1 (stereo unspecified) | i | i | i | i | i | i
S=C(NCCc1ccccn1)Nc1ccccc1Cl | i | i | i | i | i | i
O=C(CCN1C(=O)c2ccccc2S1(=O)=O)Nc1cc(Cl)ccc1Cl | i | i | i | i | i | i
Cc1cc(C)c(S(=O)(=O)N/N=C/c2ccc3c(c2)OCO3)c(C)c1 | i | -55 | i | i | i | i
CCOC(=O)c1ccc(NC2=CC(=O)C(=O)c3ccccc32)cc1 | i | i | i | i | i | i
O=C(COc1cccc(F)c1)NNC(=O)Cc1ccc(S(=O)(=O)N2CCOCC2)s1 | nt | nt | i | nt | i | i
S=c1[nH]nc(COc2ccc(Cl)cc2Cl)n1-c1ccccc1 | nt | i | i | i | i | i
CC1CC(C)CN(C(=O)CCS(=O)(=O)c2ccc3c(c2)NC(=O)CS3)C1 (stereo unspecified) | i | i | i | 85 | i | i
CCCCCC(=O)O/N=C(\C)c1ccn(S(=O)(=O)c2ccccc2)c1 | i | i | i | i | i | i
O=C(O)c1cccc(Nc2ncnc3c2cnn3-c2ccccc2)c1 | i | i | i | i | i | i
COc1cccc(NC(=O)C2(C)CCN2Cc2ccc(-c3ccccc3)o2)c1 (stereo unspecified) | nt | nt | i | nt | i | i
COc1ccc(CNC(=O)OCCN2CCN(S(=O)(=O)c3ccc(C)cc3)CCC2=O)cc1 | i | -68 | i | i | i | i
Cc1cc2c(c(/C=C/C(=O)c3ccccc3)c1)OC1(C=C2)Oc2ccccc2C(=O)N1C (stereo unspecified) | i | i | i | 74 | i | i
COC(=O)c1ccc(N(CC(=O)NC2CCCCC2)C(=O)CNC(=O)c2ccco2)cc1 | i | i | i | 71 | i | i
COCCCNC(=O)c1nnn2c1nc(N)c1cc(Cl)ccc12 | nt | nt | i | nt | i | nt
O=C(O)Cc1ccc(NC(=O)c2cccc(NC(=O)c3ccco3)c2)cc1 | i | i | i | i | i | i
SMILES | Dyrk1A ADPGlo | HSF1 inhib | NPR1 activator | HSF1 activator | NPR2 activator | aDG glyco up
Nc1nc(Nc2cccc(F)c2)nc(NCc2ccco2)c1[N+](=O)[O-] | i | i | i | 54.3 | i | i
O=C(CCC1CCCCC1)Nc1ccccc1O | nt | i | i | 58.9 | i | i
O=C(NCc1ccccc1C(F)(F)F)C1CC(c2ccc(C(F)(F)F)cc2)=NO1 (stereo unspecified) | i | -65 | i | i | i | i
O=C(c1ccccc1NS(=O)(=O)c1ccc(Br)cc1)N1CCOCC1 | i | i | i | i | i | i
CCNC(=S)N(Cc1ccco1)Cc1cc2cc3c(cc2[nH]c1=O)OCCO3 | i | i | i | 61.6 | i | i
CCNC(=S)NNC(=S)NCc1ccccc1 | i | i | i | i | i | i
Cc1cc(OCc2cc(C(=O)NC(C)c3c(C)nn(C)c3C)no2)cc(C)c1Cl (stereo unspecified) | i | i | i | 54 | i | i
CCN1C(=O)/C(=C/N2CC(C)CC(C)C2)SC1=S (stereo unspecified) | i | i | i | i | i | i
O=C(Nc1ccc2c(c1)OCO2)C1CCCN(c2nc3ccccc3s2)C1 (stereo unspecified) | i | i | i | 77 | i | i
